Measured values: the supplement of paper PMC10849652
About 7,900 targets were measured; listed, in parts, are those with a hit and a random draw of the rest. About 0.6% of all pairs of compound and target were hits. Unmarked numbers belong to inactive results.

Columns and labels:
Assay in all cases: log2 fold change, soluble protein after heating vs DMSO (PISA); higher = thermal stabilisation; K562 cells, 10 uM, 30 min; active = over 0.2 and 3.5 SD of the protein, either way, in both replicates (recomputed)
[1] = compound: NC(=O)Nc1cc(-c2cccc(F)c2)sc1C(=O)N[C@H]1CCCNC1
Outline: (§1)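 K562 cells at 2×10^6 cells/mL were exposed to 10 μM compound for 30 min, then aliquots were heated for 3 min across 48°C-58°C, pooled, and extracted in PBS containing 0.5% NP-40 at 4°C. The supernatant after 21,000xg for 90 min was taken as soluble protein and measured by TMTpro 16plex LC-MS/MS with channel sums equalised. Thermal stability is reported relative to control samples, with values from duplicates. Fold changes are given on a log2 scale.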

[2] = compound: NC(=O)c1cnc(N[C@@H]2CCCC[C@@H]2N)nc1Nc1cccc(-n2nccn2)c1
Outline: as §1

[3] = compound: NC1(c2ccc(-c3nc4ccn5c(=O)[nH]nc5c4cc3-c3ccccc3)cc2)CCC1
Outline: as §1

[4] = compound: NCC(=O)Nc1ccc(-n2nc(C(F)(F)F)cc2-c2ccc3c(ccc4ccccc43)c2)cc1
Outline: as §1

entinostat = compound: Nc1ccccc1NC(=O)c1ccc(CNC(=O)OCc2cccnc2)cc1 [entinostat]
Outline: as §1

vorinostat = compound: O=C(CCCCCCC(=O)Nc1ccccc1)NO [vorinostat]
Outline: as §1

citarinostat = compound: O=C(CCCCCCNC(=O)c1cnc(N(c2ccccc2)c2ccccc2Cl)nc1)NO [citarinostat]
Outline: as §1

silmitasertib = compound: O=C(O)c1ccc2c(c1)nc(Nc1cccc(Cl)c1)c1ccncc12 [silmitasertib]
Outline: as §1

[5] = compound: O=C1NC(=O)C(c2cnc3ccccn23)=C1c1cn2c3c(cc(F)cc13)CN(C(=O)N1CCCCC1)CC2
Outline: as §1

[6] = compound: c1cc(OCCN2CCCCC2)cc(-c2n[nH]c3ccc(-c4nnc[nH]4)cc23)c1
Outline: as §1

entospletinib = compound: c1cn2cc(-c3ccc4cn[nH]c4c3)nc(Nc3ccc(N4CCOCC4)cc3)c2n1 [entospletinib]
Outline: as §1

Sequence of UniProt Q6IAN0 (Q6IAN0 whole entry, looked up): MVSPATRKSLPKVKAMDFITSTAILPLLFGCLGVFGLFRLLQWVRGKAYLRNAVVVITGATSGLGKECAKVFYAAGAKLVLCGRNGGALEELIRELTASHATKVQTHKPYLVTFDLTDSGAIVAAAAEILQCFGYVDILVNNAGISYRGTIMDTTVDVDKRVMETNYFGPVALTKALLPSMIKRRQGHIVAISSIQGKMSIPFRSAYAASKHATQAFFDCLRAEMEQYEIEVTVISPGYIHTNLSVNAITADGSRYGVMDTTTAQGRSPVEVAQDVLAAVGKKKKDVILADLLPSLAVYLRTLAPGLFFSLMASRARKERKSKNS
Sequence of UniProt Q96LJ7 (Q96LJ7 whole entry, looked up): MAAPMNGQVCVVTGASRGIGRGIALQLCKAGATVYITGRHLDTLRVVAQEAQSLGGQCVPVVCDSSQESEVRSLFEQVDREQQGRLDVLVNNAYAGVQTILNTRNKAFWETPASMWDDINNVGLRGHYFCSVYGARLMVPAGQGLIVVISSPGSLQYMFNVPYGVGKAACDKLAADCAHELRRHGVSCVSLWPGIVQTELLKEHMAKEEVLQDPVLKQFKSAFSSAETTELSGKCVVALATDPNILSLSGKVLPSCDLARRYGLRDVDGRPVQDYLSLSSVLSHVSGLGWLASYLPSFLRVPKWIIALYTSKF
Sequence of UniProt P25685 (P25685 whole entry, looked up): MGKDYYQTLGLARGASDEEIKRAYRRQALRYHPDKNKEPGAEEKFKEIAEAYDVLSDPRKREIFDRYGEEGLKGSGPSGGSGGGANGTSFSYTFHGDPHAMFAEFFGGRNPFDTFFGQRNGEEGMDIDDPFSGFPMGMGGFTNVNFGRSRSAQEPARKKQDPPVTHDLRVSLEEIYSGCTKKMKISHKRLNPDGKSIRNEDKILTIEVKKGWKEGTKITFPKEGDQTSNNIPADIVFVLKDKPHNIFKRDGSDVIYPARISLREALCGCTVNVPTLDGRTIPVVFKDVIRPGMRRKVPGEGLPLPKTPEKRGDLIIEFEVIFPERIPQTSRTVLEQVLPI
Sequence of UniProt Q9BSJ8 (Q9BSJ8 whole entry, looked up): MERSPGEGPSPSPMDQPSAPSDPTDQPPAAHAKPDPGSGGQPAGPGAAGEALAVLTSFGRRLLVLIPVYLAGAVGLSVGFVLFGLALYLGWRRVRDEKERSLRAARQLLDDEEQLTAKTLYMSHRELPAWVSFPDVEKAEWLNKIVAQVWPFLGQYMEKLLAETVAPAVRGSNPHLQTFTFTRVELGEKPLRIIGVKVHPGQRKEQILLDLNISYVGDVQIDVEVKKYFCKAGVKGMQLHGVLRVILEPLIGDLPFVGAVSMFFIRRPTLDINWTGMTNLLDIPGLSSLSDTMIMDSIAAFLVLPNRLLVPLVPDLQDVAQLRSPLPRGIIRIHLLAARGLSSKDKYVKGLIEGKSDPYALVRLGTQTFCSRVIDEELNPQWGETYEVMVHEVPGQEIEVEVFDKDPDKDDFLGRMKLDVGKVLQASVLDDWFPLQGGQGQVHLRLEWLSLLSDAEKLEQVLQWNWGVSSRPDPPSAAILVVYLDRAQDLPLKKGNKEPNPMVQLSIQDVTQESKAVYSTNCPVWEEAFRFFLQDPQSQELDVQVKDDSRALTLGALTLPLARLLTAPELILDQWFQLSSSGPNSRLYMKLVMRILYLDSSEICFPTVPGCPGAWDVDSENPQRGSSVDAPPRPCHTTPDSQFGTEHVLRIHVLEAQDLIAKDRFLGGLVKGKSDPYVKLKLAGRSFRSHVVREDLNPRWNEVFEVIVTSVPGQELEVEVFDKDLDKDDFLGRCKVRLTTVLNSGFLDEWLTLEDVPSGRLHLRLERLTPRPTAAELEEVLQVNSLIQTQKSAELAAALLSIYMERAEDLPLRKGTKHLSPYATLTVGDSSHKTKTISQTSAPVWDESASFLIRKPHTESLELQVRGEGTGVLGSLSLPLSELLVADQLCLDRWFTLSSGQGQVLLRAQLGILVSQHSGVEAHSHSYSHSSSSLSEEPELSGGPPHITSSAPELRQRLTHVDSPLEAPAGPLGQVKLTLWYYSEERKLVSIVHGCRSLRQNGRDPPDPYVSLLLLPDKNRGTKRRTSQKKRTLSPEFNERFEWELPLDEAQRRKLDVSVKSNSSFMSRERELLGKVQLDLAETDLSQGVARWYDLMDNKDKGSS
Sequence of UniProt P18074 (P18074 whole entry, looked up): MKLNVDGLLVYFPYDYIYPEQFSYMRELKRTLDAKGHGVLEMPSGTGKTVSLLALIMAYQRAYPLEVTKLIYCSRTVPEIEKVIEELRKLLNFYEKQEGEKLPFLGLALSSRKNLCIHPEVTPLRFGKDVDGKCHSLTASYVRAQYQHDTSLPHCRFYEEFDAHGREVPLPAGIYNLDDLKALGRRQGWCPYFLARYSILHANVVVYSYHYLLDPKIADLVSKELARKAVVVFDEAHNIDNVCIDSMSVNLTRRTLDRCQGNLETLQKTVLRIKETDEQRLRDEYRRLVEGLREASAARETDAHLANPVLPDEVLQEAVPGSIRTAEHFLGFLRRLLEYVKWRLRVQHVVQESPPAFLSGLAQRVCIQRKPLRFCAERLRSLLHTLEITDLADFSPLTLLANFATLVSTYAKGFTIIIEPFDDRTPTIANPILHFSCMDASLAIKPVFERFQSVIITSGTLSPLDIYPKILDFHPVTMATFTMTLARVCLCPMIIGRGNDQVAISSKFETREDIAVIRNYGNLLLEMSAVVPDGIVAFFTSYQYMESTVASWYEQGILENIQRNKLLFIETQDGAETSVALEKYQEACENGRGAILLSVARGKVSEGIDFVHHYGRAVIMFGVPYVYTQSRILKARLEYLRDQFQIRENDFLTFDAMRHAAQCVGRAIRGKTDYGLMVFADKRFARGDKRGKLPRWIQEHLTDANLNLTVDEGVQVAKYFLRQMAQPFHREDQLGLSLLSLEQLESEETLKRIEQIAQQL
Sequence of UniProt O60888 (O60888 whole entry, looked up): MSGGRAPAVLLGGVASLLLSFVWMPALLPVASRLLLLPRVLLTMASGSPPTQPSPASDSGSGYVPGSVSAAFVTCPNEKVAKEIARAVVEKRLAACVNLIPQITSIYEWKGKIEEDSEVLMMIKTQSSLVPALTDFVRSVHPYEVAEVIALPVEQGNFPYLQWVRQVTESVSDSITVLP
Sequence of UniProt Q7L014 (Q7L014 whole entry, looked up): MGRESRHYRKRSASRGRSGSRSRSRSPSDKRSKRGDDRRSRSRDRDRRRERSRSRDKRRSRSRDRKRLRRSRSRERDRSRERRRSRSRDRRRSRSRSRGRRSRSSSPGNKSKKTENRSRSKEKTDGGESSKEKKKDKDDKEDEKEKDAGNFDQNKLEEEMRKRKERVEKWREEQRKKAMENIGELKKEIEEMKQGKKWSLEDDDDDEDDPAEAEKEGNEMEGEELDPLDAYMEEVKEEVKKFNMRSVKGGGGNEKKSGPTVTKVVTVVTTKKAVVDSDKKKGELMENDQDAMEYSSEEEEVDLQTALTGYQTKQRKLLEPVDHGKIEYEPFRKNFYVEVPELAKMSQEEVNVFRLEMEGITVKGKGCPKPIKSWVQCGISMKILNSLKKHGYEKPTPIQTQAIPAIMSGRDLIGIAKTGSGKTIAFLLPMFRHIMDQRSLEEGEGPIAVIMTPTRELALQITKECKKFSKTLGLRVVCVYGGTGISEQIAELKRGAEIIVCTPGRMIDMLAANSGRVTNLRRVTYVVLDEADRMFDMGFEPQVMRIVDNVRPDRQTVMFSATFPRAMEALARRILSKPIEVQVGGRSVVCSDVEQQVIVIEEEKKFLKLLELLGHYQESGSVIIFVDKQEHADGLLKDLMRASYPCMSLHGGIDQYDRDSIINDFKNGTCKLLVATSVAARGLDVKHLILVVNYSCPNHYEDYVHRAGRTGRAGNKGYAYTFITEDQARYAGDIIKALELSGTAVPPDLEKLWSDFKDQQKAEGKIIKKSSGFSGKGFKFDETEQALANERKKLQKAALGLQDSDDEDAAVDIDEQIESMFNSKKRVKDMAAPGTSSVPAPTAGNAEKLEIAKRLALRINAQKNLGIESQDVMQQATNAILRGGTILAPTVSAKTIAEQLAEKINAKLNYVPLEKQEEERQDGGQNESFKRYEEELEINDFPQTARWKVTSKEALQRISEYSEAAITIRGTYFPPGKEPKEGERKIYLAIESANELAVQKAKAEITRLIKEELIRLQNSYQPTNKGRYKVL
Sequence of UniProt Q16254 (Q16254 whole entry, looked up): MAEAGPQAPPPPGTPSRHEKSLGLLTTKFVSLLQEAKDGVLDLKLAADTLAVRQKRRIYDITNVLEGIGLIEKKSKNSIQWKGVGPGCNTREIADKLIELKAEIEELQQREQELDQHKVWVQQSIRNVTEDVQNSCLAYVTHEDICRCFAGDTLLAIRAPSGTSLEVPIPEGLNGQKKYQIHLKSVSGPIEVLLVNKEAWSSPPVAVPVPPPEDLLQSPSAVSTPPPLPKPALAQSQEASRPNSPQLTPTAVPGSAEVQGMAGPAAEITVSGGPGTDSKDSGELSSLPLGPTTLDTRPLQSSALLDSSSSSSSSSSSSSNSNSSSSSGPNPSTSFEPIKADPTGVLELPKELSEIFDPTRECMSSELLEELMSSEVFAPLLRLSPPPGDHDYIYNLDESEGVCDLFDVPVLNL
Sequence of UniProt Q14320 (Q14320 whole entry, looked up): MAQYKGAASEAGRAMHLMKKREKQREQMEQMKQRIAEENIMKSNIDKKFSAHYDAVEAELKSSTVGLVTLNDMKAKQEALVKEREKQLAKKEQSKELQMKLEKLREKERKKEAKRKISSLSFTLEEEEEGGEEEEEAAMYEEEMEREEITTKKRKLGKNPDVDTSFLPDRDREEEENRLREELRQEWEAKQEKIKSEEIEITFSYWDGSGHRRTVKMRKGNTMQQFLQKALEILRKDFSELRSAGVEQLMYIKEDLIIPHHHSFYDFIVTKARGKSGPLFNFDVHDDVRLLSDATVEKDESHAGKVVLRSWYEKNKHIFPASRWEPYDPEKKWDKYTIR

Row | Target | log2 fold change [1] | log2 fold change [2] | log2 fold change [3] | log2 fold change [4] | log2 fold change (entinostat) | log2 fold change (vorinostat) | log2 fold change (citarinostat) | log2 fold change (silmitasertib) | log2 fold change [5] | log2 fold change [6] | log2 fold change (entospletinib)
1 | DHRS1 (UniProt Q96LJ7) | -0.118 | -0.047 | 0.184 | 0.095 | -0.082 | -0.098 | -0.237 | 0 | 0.834 (active) | 0.291 | -0.613
2 | DHRS7B (UniProt Q6IAN0) | -0.099 | 0.083 | -0.012 | 0.117 | -0.014 | 0.16 | 0.01 | -0.05 | -0.113 | 0.077 | 0.134
3 | ESYT1 isoform 2 (UniProt Q9BSJ8) | 0.062 | 0.004 | -0.004 | -0.044 | 0.086 | 0.122 | 0.033 | 0.041 | 0.187 | -0.048 | 0.003
4 | DNAJB1 (UniProt P25685) | -0.006 | -0.041 | -0.09 | -0.083 | 0.013 | 0.034 | 0.044 | 0.011 | -0.005 | -0.04 | -0.085
5 | DDX46 (UniProt Q7L014) | -0.185 | -0.087 | -0.178 | -0.197 | 0.095 | 0 | 0.103 | 0.018 | -0.243 | 0.084 | -0.043
6 | E2F4 (UniProt Q16254) | 0.004 | -0.052 | -0.105 | -0.032 | 0.016 | -0.052 | 0.067 | 0.001 | 0.015 | 0.005 | 0.02
7 | FAM50A (UniProt Q14320) | 0.003 | -0.008 | -0.087 | -0.082 | 0.045 | 0.011 | 0.095 | 0.071 | -0.001 | -0.019 | -0.006
8 | ERCC2 (UniProt P18074) | -0.015 | -0.011 | -0.109 | 0.004 | 0.014 | 0.045 | 0.103 | -0.052 | -0.092 | -0.039 | 0.154
9 | DYRK1A isoform 2 (UniProt Q13627) | -0.225 (active) | -0.034 | -0.115 | -0.064 | 0.028 | 0.056 | 0 | -0.292 (active) | -0.029 |  | 0.003
10 | CUTA isoform 2 (UniProt O60888) | -0.022 | 0.153 | 0.013 | 0.063 | 0.019 | -0.005 | 0.113 | -0.031 | -0.132 | -0.046 | -0.027
